Source: PubChem BioAssay AID1159580 (chemical genetic matrix, 2015)
About 2,000 (36%) of roughly 5,500 compounds were called active. Not shown: some 18% with an inconclusive outcome. No stated cut-off is given here; in the data, active means normalized growth mostly below about 0.91 (no sharp cut-off); inconclusive means no clear call, values can overlap the other calls; inactive means mostly above about 0.92. This is one part of the list.

Test: chemical genetic growth profiling, strain panel (AID 1159580);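 further: tested at 20 µM; growth read once vehicle control cultures reached saturation at 30 °C; 1 = growth at the plate median or of vehicle wells; lower values mean less growth of the strain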
Conditions: growth OD

Measured: normalized growth

Cc1ccc(-n2nc(-c3ccc(OC(F)(F)F)cc3)cc2NC(=O)Nc2ccc(OC(F)(F)F)cc2)cc1C
inactive: S. cerevisiae deletion strains, locus YAL013W, strain DEP1, hits give low values 1 | S. cerevisiae deletion strains, locus YBR229C, strain ROT2, hits give low values 1.02 | S. cerevisiae deletion strains, locus YDL101C, strain DUN1, hits give low values 1.01 | S. cerevisiae deletion strains, locus YDR150W, strain NUM1, hits give low values 1.02 | S. cerevisiae deletion strains, locus YEL061C, strain CIN8, hits give low values 1.01 | S. cerevisiae deletion strains, locus YGR078C, strain PAC10, hits give low values 1.04 | S. cerevisiae deletion strains, locus YHR030C, strain SLT2, hits give low values 1.09 | S. cerevisiae deletion strains, locus YHR087W, strain rtc3, hits give low values 1.01 | S. cerevisiae deletion strains, locus YJR043C, strain POL32, hits give low values 1.02 | S. cerevisiae deletion strains, locus YJR075W, strain HOC1, hits give low values 1.03 | S. cerevisiae deletion strains, locus YKL190W, strain CNB1, hits give low values 1.02 | S. cerevisiae deletion strains, locus YLR039C, strain RIC1, hits give low values 1.08 | S. cerevisiae deletion strains, locus YLR058C, strain SHM2 (second series), hits give low values 1.02 | S. cerevisiae deletion strains, locus YLR085C, strain ARP6, hits give low values 1.17 | S. cerevisiae deletion strains, locus YLR262C, strain YPT6, hits give low values 1.05 | S. cerevisiae deletion strains, locus YML094W, strain GIM5, hits give low values 1.02 | S. cerevisiae deletion strains, locus YMR219W, strain ESC1, hits give low values 1.02 | S. cerevisiae deletion strains, locus YMR263W, strain SAP30, hits give low values 1.05 | S. cerevisiae deletion strains, locus YNL153C, strain GIM3, hits give low values 0.996 | S. cerevisiae deletion strains, locus YNL298W, strain CLA4 (second series), hits give low values 1.05 | S. cerevisiae deletion strains, locus YNL322C, strain KRE1, hits give low values 1 | S. cerevisiae deletion strains, locus YNR030W, strain Alg12, hits give low values 1.01 | S. cerevisiae deletion strains, locus YPL055C, strain LGE1, hits give low values 1.06 | S. cerevisiae deletion strains, locus YPL241C, strain CIN2, hits give low values 1.08 | S. cerevisiae deletion strains, locus YPR135W, strain CTF4, hits give low values 0.996 | S. cerevisiae strains, strain wild type, hits give low values 1.02
